# Source: PubChem BioAssay AID1946 (Johns Hopkins Ion Channel Center, 2009)
# About 180 (7.5%) of roughly 2,400 compounds were called active. For the sample, actives were picked, then their nearest neighbours and some compounds at random. A number with no mark means an inactive call.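 Rule for the calls: active = readout below zero, meaning a drop past 3 SD under the dofetilide-free negative control mean; inactive = the rest.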
# Molecular target: Potassium voltage-gated channel subfamily KQT member 2 (Rattus norvegicus) (UniProt O88943)
# Sequence (O88943 whole entry, looked up): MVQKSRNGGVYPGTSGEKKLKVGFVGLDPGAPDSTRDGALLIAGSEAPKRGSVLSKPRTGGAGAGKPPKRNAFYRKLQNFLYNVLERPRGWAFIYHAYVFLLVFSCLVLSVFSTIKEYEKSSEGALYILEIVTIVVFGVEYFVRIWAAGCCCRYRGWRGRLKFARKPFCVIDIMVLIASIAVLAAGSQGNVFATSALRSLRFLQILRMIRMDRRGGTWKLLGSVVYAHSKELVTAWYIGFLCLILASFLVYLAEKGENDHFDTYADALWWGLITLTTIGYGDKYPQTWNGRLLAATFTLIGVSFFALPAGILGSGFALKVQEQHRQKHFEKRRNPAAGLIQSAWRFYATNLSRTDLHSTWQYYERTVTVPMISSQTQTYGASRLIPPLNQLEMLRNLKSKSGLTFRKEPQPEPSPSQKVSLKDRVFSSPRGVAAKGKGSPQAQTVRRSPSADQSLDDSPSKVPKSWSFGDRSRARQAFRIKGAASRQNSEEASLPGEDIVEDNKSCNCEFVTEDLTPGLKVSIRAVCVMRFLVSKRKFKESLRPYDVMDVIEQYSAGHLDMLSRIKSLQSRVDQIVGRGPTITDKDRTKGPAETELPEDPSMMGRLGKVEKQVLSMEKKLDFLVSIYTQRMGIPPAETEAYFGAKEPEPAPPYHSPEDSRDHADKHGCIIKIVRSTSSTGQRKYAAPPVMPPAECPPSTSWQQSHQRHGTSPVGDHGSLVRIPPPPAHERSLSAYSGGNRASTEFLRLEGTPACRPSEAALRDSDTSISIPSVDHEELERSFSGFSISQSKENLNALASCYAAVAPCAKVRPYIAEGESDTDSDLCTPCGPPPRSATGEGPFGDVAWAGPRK
# Test: rat KCNQ2 channel inhibition by compounds alone, confirmation, counter-screen for hERG block protector project, cell-based, CHO, FluxOR thallium flux (AID 1946)
# Details: CHO-KCNQ2 cells, FluxOR thallium flux fluorescence, at 10 µM, stronger effect = lower value
row,SMILES,activity change vs negative control
1,COc1ccc2c3c1OC1C(O)C=CC4C(C2)[N+](C)(C)CCC341 (stereo not given),11.5%
2,O=C(O)CCC(=O)NCCC1=c2ccccc2=N/C1=C\c1c(O)n(Cc2ccc(F)cc2)c(=S)[nH]c1=O,-3.3% (active)
3,O=c1[nH]c(=S)[nH]c(O)c1N=Nc1ccc(S(=O)(=O)N2CCc3ccccc32)cc1,7.8%
4,CN1C(=O)/C(=C\c2ccc(Br)s2)C(=O)NC1=S,6.5%
5,O=C1NC(=O)C(=Cc2ccc(-c3ccc(Cl)cc3)o2)C(=O)N1,11%
6,C=CCn1c(O)c(/C=C2/C=c3ccccc3=N2)c(=O)[nH]c1=S,3.2%
7,Cc1ccccc1N1C(=O)/C(=C/c2ccco2)C(=O)NC1=S,15%
8,O=C1NC(=O)N(c2ccccc2)C(=O)/C1=C/c1ccc(Sc2ccccc2)o1,-2.5% (active)
9,O=c1c2cc(Br)ccc2[nH]c(=S)n1-c1ccccc1,9.1% [zero marks the 3-SD hit cutoff]
10,CCOC(=O)c1c(NS(=O)(=O)c2ccccc2)n(CCCOC)c2nc3ccccc3nc12,1.7% [zero marks the 3-SD hit cutoff]
11,Cc1ccc(S(=O)(=O)NC(Cc2cnc[nH]2)C(=O)O)cc1 (stereo not given),7.9% [zero marks the 3-SD hit cutoff]
12,C1CCC2S[C@H]3CCCCC3NC2C1 (stereo not given in full),6.1% [zero marks the 3-SD hit cutoff]
13,COc1ccc2c(c1)/C(=C/c1cnc[nH]1)C(=O)N2,28% [zero marks the 3-SD hit cutoff]
14,O=C1CC(=O)N(c2cccc(C(F)(F)F)c2)C(=O)N1,10.7% [zero marks the 3-SD hit cutoff]
15,COc1ccccc1N1CCN(Cc2ccc(F)cc2)CC1,8.2%
16,CCCc1[nH]nc2c1C1(C(=O)N(Cc3ccccc3)c3ccccc31)C(C(=O)OC)=C(N)O2 (stereo not given),3.3% [zero marks the 3-SD hit cutoff]
17,O=c1[nH]c(=S)[nH]c(O)c1/C=C1/C=c2ccccc2=N1,-4.3% (active)
18,O=C(O)c1c[nH]c2ccc(S(=O)(=O)N(CCCl)CCCl)cc12,14% [zero marks the 3-SD hit cutoff]
19,Cc1nc2ccccc2c(=O)n1-c1cc([N+](=O)[O-])cc([N+](=O)[O-])c1,-5.3% (active)
20,O=C(Cn1ncc2c3ccccc3n(Cc3ccccc3F)c2c1=O)N1CCC2(CC1)OCCO2,64.8%
21,CCCCn1c(O)c(C(CC)=Nc2ccc(OCC)cc2)c(=O)[nH]c1=O,3.2%
22,CCOC(=O)Cn1cc([N+](=O)[O-])nc1[N+](=O)[O-],14.6% [zero marks the 3-SD hit cutoff]
23,NCCc1ccc(S(N)(=O)=O)cc1,-1.5% [zero marks the 3-SD hit cutoff] (active)
24,O=c1[nH]c(O)c(/C=C2/C=CC(c3cc(Cl)ccc3Cl)=N2)c(=O)[nH]1,-2.7% (active)
25,CC(=NCc1ccco1)c1c(O)n(-c2ccc(C)cc2)c(=O)[nH]c1=O,18.6%
26,Oc1cccc2cccnc12,24.3% [zero marks the 3-SD hit cutoff]
27,O=C1NC(=S)N(c2ccc(F)cc2)C(=O)/C1=C/c1ccco1,22.1%
28,Cc1ccc(-n2c(O)c(/C=N/Nc3ccccc3)c(=O)[nH]c2=O)cc1C,18.8%
29,N#CC1=C(N)Oc2c(c(=O)oc3ccccc23)C1c1cccnc1 (stereo not given),7.9% [zero marks the 3-SD hit cutoff]
30,CN1C(=O)/C(=C/c2ccc(Cl)s2)C(=O)NC1=S,9.5%
